The values below come from PubChem BioAssay (EPA / NIEHS).

SMILES strings stand for the structures. Records with an inconclusive call do not appear. More than one record can exist for a structure, and the calls need not agree. The source made the active and inactive calls. How the source made its calls, unless noted: active means hit-call score of the fitted dose curve at least 0.9, where 1 is the maximum; inactive means score below 0.9.

Assay [1] can be described thus: ACEA_ER_80hr: ACEA Biosciences xCELLigence Real-Time Cell Analysis on Estrogen Receptor Agonism for Proliferation (AID 2282667; active means hit-call score of the fitted dose curve at least 0.9, where 1 is the maximum). The conditions noted are these: T47D proliferation, impedance (xCELLigence), 80 h. The gist of the method:
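T-47D cells monitored by electrical impedance (xCELLigence) with compound present throughout; 80 h timepoint, positive-direction fitting versus DMSO. Eight-point 1:4 dilutions from 100 uM final, duplicate plates.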

Assay [2] in a line: APR_HepG2_CellCycleArrest_24hr: Apredica 24-hour HepG2 Assay for Cell Cycle Arrest (AID 2282905).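 Further: cell cycle arrest scored as ratio of 2N to 4N nuclear DNA content.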 To be noted: imaging, actives raise or lower the signal. The gist of the method: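 Readout: Hoechst 33342 nuclear DNA content by high-content fluorescent imaging, six images/well, 20x. Human HepG2 liver cells, 24 hr compound exposure, 0.39–200 uM, final DMSO 0.5% v/v. Gain or loss fitted relative to DMSO baseline.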

A short description of assay [3]: APR_HepG2_NuclearSize_24hr: Apredica 24-hour HepG2 Assay for Nuclear Size (AID 2282907). The conditions noted are these: high-content imaging, actives raise or lower the signal. The gist of the method:
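Read-out: nuclear diameter from Hoechst 33342 (2 ug/mL) imaging of fixed HepG2 cells, 20x, six fields/well. Compounds ran at 0.39–200 uM for 24 hr, 0.5% DMSO final. Gain or loss was fitted bidirectionally relative to the DMSO baseline.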

Assay [4] can be described thus: APR_HepG2_CellLoss_24hr: Apredica 24-hour HepG2 Assay for Cell Loss (AID 2282908). The conditions noted are these: high-content imaging. The gist of the method:
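Read-out: Hoechst 33342-stained nuclei counted by automated fluorescence imaging after formaldehyde fixation and Triton permeabilization. Ten concentrations, 0.39 to 200 uM, duplicate wells, 0.5% DMSO final. Gain or loss of signal fitted relative to DMSO baseline.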

The nature of assay [5]: APR_HepG2_MicrotubuleCSK_24hr: Apredica 24-hour HepG2 Assay for Microtubule CSK Stabilty (AID 2282909). The conditions noted are these: HepG2 microtubule cytoskeleton imaging, actives raise or lower the signal. The gist of the method:
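Read-out: alpha-tubulin immunofluorescence intensity by automated high-content imaging of fixed HepG2 cells after 24 h compound treatment. Ten concentrations, 0.39 to 200 uM, in duplicate; DMSO 0.5% v/v. Taxol positive control; DMSO-normalized bidirectional curve fitting.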

Assay [6] can be described thus: APR_HepG2_MitoticArrest_24hr: Apredica 24-hour HepG2 Assay for Mitotic Arrest (AID 2282910). To be noted: high-content imaging, actives raise or lower the signal. The gist of the method:
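HepG2, 24 hr dosing, 0.39–200 uM, 0.5% DMSO final. Formaldehyde-fixed, Triton-permeabilised, anti-phospho-histone H3 plus Hoechst. ArrayScan imaging at 20x; bidirectional fit vs DMSO baseline.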

The nature of assay [7]: APR_HepG2_MitoMembPot_24hr: Apredica 24-hour HepG2 Assay for Mitochondrial Membrane Potential (AID 2282911). To be noted: imaging, actives raise or lower the signal. The method in brief: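 HepG2 cells exposed 24 h to 0.39–200 uM compounds in duplicate, 0.5% v/v DMSO final. MitoTracker Red CMXRos 250 nM loaded 30 min before formaldehyde fixation; high-content imaging at 20x, bidirectional fit versus DMSO.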

Assay [8] is described as follows: APR_HepG2_MitoMass_24hr: Apredica 24-hour HepG2 Assay for Mitochondrial Mass (AID 2282912). To be noted: high-content imaging, actives raise or lower the signal. The method in brief: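 HepG2, 24 hr dosing, 10 concentrations 0.39–200 uM in duplicate, DMSO 0.5% final. MitoTracker Red CMXRos 250 nM, 30 min pre-fix; 3.7% formaldehyde fix. Imaging-based fluorescence intensity; gain/loss fit vs DMSO baseline.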

A short description of assay [9]: APR_HepG2_p53Act_24hr: Apredica 24-hour HepG2 Assay for p53 Activation (AID 2282913).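 Further: p53 protein immunofluorescence averaged per cell in HepG2 with Hoechst nuclei.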 To be noted: high-content imaging, actives raise or lower the signal. The method in brief: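 HepG2 cells exposed 24 h to compounds at 0.39–200 uM in duplicate, 0.5% v/v DMSO final; fixed, permeabilized, stained with anti-p53 antibody and Hoechst 33342; fluorescence imaging; bidirectional curve fit versus DMSO.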

Assay [10] is described as follows: APR_HepG2_CellCycleArrest_72hr: Apredica 72-hour HepG2 Assay for Cell Cycle Arrest (AID 2282914). The conditions noted are these: high-content imaging, actives raise or lower the signal. The method in brief:
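HepG2 cells exposed 72 h in duplicate to 0.39–200 uM compound, 0.5% DMSO final. Formaldehyde-fixed, Hoechst 33342-stained nuclei imaged at 20x, six fields per well; DNA content per valid cell quantified by cell-cycle image analysis, bidirectional fit versus DMSO.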

Assay [11] in a line: APR_HepG2_CellLoss_72hr: Apredica 72-hour HepG2 Assay for Cell Loss (AID 2282915). To be noted: high-content imaging. The method in brief:
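HepG2 cells exposed 72 h to compound at 0.39–200 uM (10 concentrations, duplicate) in 0.5% DMSO. Fixed with 3.7% formaldehyde and Hoechst 33342-stained. Imaged at 20x; nuclear count gives cell number, fitted bidirectionally versus DMSO.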

The nature of assay [12]: APR_HepG2_P-H2AX_72hr: Apredica 72-hour HepG2 Assay for H2AX Phosphorylation (AID 2282916).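 Further: phospho-histone H2A.x immunostain intensity per cell marking DNA damage.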 The conditions noted are these: imaging, actives raise or lower the signal. The gist of the method: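 Readout: phospho-H2A.x immunofluorescence (FITC secondary) plus Hoechst nuclear stain, high-content imaging at 20x, six fields/well. HepG2, 72 hr compound exposure, 0.39–200 uM, final DMSO 0.5% v/v. Gain or loss fitted relative to DMSO baseline.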

Assay [13] in a line: APR_HepG2_MitoMembPot_72hr: Apredica 72-hour HepG2 Assay for Mitochondrial Membrane Potential (AID 2282917). To be noted: imaging, actives raise or lower the signal. The gist of the method:
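HepG2 cells dosed 72 hr with compound at 0.39–200 uM in duplicate, 0.5% v/v DMSO final. Mitochondria stained with 250 nM MitoTracker Red CMXRos for 30 min before formaldehyde fixation, imaged by high-content fluorescence; bidirectional fit versus DMSO.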

The nature of assay [14]: APR_HepG2_MitoticArrest_72hr: Apredica 72-hour HepG2 Assay for Mitotic Arrest (AID 2282918). The conditions noted are these: high-content imaging, actives raise or lower the signal. The method in brief: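 HepG2 cells treated 72 h at 0.39–200 uM, 0.5% DMSO final; formaldehyde-fixed, stained with Hoechst 33342 and phospho-histone H3 antibody, imaged by high-content fluorescence; bidirectional fit versus DMSO.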

A short description of assay [15]: APR_HepG2_MicrotubuleCSK_72hr: Apredica 72-hour HepG2 Assay for Microtubule CSK Stabilty (AID 2282919). To be noted: HepG2 microtubule cytoskeleton, high-content imaging, actives raise or lower the signal. The gist of the method: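 HepG2, 72 hr cmpd exposure, 0.39–200 uM (10 pts, duplicate), 0.5% DMSO. 3.7% formaldehyde fix, 0.5% Triton perm, anti-alpha-tubulin/Cy5 plus Hoechst. HCS fluorescence intensity; bidirectional fit vs DMSO baseline; taxol as positive control.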

Assay [16] is described as follows: APR_HepG2_P-H2AX_24hr: Apredica 24-hour HepG2 Assay for H2AX Phosphorylation (AID 2282920). To be noted: high-content imaging, actives raise or lower the signal. The gist of the method:
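HepG2 cells dosed 24 h at 0.39–200 uM (10 points, duplicate, 0.5% DMSO final). Formaldehyde-fixed and permeabilized, then immunostained for phospho-H2A.x with Hoechst. Fluorescence quantified by high-content imaging, fitted bidirectionally versus DMSO.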

Assay [17] in a line: APR_HepG2_StressKinase_72hr: Apredica 72-hour HepG2 Assay for Stress Kinase (AID 2282921). The conditions noted are these: HepG2 stress kinase (phospho-c-Jun) imaging, actives raise or lower the signal. The gist of the method: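 Phospho-c-Jun immunofluorescence measured by high-content imaging at 20x, six fields per well; bidirectional curve fitting against DMSO as baseline. Dosing: 0.39–200 uM, 72 h, 0.5% DMSO final.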

Assay [18] in a line: APR_HepG2_StressKinase_24hr: Apredica 24-hour HepG2 Assay for Stress Kinase (AID 2282922). The conditions noted are these: HepG2 stress kinase (phospho-c-Jun) imaging, actives raise or lower the signal. The method in brief: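 Read-out: phospho-c-Jun immunofluorescence (Cy3 secondary) quantified by high-content imaging at 20x, nuclei defined by Hoechst 33342. Human HepG2 liver cells dosed 24 hr, 0.39–200 uM, DMSO 0.5% v/v; gain or loss of signal fitted relative to DMSO.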

Assay [19] in a line: APR_HepG2_p53Act_72hr: Apredica 72-hour HepG2 Assay for p53 Activation (AID 2282923).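 Further: average cellular p53 protein immunofluorescence intensity in HepG2 cells.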 The conditions noted are these: high-content imaging, actives raise or lower the signal. The gist of the method: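 Readout: p53 immunofluorescence quantified by automated high-content imaging at 20x, six fields per well, nuclei located via Hoechst. Dosing ran 72 hr over ten concentrations from 0.39 to 200 uM; bidirectional curve fitting against DMSO baseline.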

A short description of assay [20]: APR_HepG2_MitoMass_72hr: Apredica 72-hour HepG2 Assay for Mitochondrial Mass (AID 2282924).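 Further: MitoTracker Red CMXRos stain intensity per cell imaged as mitochondrial mass.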 To be noted: high-content imaging, actives raise or lower the signal. The gist of the method: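 Read-out: MitoTracker Red fluorescence intensity from automated imaging (20x, six fields per well) in human HepG2 liver cells. Dosing ran 72 hr, 0.39–200 uM, 0.5% DMSO; bidirectional curve fitting versus DMSO baseline.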

`c1ccc2c(c1)ccc1ccccc12`: the result in [1], in assay [2], in assay [3], in assay [4], in assay [5] and in assay [6] was inactive. The outcome in [7], in [8], in assay [9], in assay [10], in [11] and in assay [12] was inactive. Also, the call in [13], in assay [14], in assay [15], in assay [16], in [17] and in [18] was inactive. Moreover, the call in [19] and in assay [20] was inactive.
On to `NCC(F)(F)C(F)(F)C(F)(F)C(F)(F)C(F)(F)C(F)(F)C(F)(F)F`, for which the call in [1] was inactive.
Turning to `CCCOC(=O)c1ccc(O)cc1`, the half-maximal activity concentration (AC50) in [1] was 2700 nM (active). For the same compound, the result in assay [2], in [3], in assay [4], in assay [5], in assay [6] and in assay [7] was inactive. In addition, the outcome in [8], in assay [9], in assay [10], in assay [11], in assay [12] and in [13] was inactive. Also, the compound was called inactive in assay [14], in [15], in [16], in [17], in [18] and in assay [19]. Besides, in assay [20], the compound was called inactive.
In the case of `ClC1=C(Cl)C(Cl)(Cl)C(Cl)=C1Cl`, the outcome in assay [1], in assay [2], in [3], in assay [4], in [5] and in assay [6] was inactive. Moreover, the compound was classed as inactive in assay [7], in [8], in assay [9], in assay [10], in assay [11] and in assay [12]. Also, the call in [13], in assay [14], in assay [15], in assay [16], in [17] and in assay [18] was inactive. The call in assay [19] and in [20] was inactive.
Consider `CCC(=C(c1ccc(O)cc1)c1ccc(OCCN(C)C)cc1)c1ccccc1`, for which, in [1], the AC50 is 2.29 nM (active). Besides, the compound was classed as inactive in assay [1], in assay [2], in [3], in [4], in assay [5] and in assay [6]. The compound was classed as inactive in assay [7], in assay [8], in assay [10], in assay [11], in assay [12] and in assay [13]. For the same compound, the compound was called inactive in [14], in assay [15], in [16], in [17] and in assay [20].
On to `CCOC(=O)CC(O)(CC(=O)OCC)C(=O)OCC`, for which, in [1], the half-maximal activity concentration (AC50) is 750 nM (active). For the same compound, the compound was called inactive in assay [2], in assay [3], in [4], in assay [5], in assay [6] and in [7]. The call in assay [8], in [9], in assay [10], in [11], in assay [12] and in [13] was inactive. In addition, the compound was classed as inactive in assay [14], in [15], in [16], in assay [17], in [18] and in assay [19]. In assay [20], the call was inactive.
For `O=C(/C=C/c1ccc(O)cc1)CC(=O)/C=C/c1ccc(O)cc1`, the result in [1], in assay [2], in assay [4], in assay [5], in assay [7] and in assay [9] was inactive. Also, the result in assay [10], in assay [11], in [13], in assay [14], in assay [15] and in assay [16] was inactive. The call in [19] was inactive. The AC50 is 68.6 µM (active) in assay [3]; 24.6 µM (active) in assay [6]; 61 µM (active) in assay [8]; 32.1 µM (active) in [12]; 27.1 µM (active) in [17]; 46.3 µM (active) in [20].
